Data reported in PubChem BioAssay.

Assay: basal RPMI8226 viability, no added stimulus, profiling panel, cell-based, calcein-AM fluorescence, 48 h, PK04 Diversity Set (AID 1166);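 also: cells grown under basal conditions without added stimulus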
Conditions: RPMI8226 myeloma viability, higher = more signal
Also: test concentration not given here.

Question: For `CC(C)c1ccc(NN2C(C(O)C(C)C)C=CC3C(=O)N(c4ccccc4)C(=O)C32)cc1` (stereo unspecified), which z-score is on record?
Answer: The z-score was -0.542.

Question: Which z-score does the source give for `CCCC[C@H]1OB(O)C[C@H]2C1=C(COC)C[C@H]1C(=O)C=CC(=O)[C@H]12` here?
Answer: Its z-score is -2.35.

Question: Which z-score does the source give for `COc1ccc([Si](C)(C)[C@H]2[C@H](CCn3cc([C@H](O)c4ccccc4)nn3)O[C@@]3(C(=O)N(c4ccccc4)c4ccccc43)[C@@H]2C)cc1` here?
Answer: Its z-score is -3.18.

Question: For `N#Cc1ccc(C(O)C2C=CC3C(=O)NC(=O)C3N2Nc2ccccn2)cc1` (stereo unspecified), which z-score is on record?
Answer: The z-score was -0.792.

Question: With `O=C1C2C=CC(C(O)c3cccs3)N(Nc3ccccc3)C2C(=O)N1c1ccccc1` (stereo unspecified) as the compound, how does the z-score read?
Answer: Its z-score is 0.502.

Question: Which z-score does the source give for `CC(C)=CCN(C(=O)C#Cc1ccccc1)[C@H](CO)c1ccccc1` here?
Answer: The z-score was -4.1.

Question: With `CCCC[C@@H]1C[C@H]1[C@@H](NC(=O)Cc1ccccc1)c1ccc(Cl)cc1` as the compound, how does the z-score read?
Answer: The z-score was -4.66.

Question: For `O=C1C2C=CC(C(O)c3ccc([N+](=O)[O-])cc3)N(Nc3ccccc3)C2C(=O)N1c1ccccc1` (stereo unspecified), which z-score is on record?
Answer: Its z-score is -0.423.

Question: For `O=C1C2C=CC(C(O)C(c3ccccc3)c3ccccc3)N(Nc3ccccc3)C2C(=O)N1c1ccccc1` (stereo unspecified), which z-score is on record?
Answer: The z-score was -0.213.

Question: For `CC(C)CNC(=O)[C@@]1(C)c2ccccc2C(=O)N(Cc2cc(F)cc(C(F)(F)F)c2)[C@H]1c1ccc(CO)cc1`, which z-score is on record?
Answer: The z-score was 0.594.

Question: With `Cc1c(NC(=O)/C(C#N)=C/c2ccc(Cl)cc2)c(=O)n(-c2ccccc2)n1C` as the compound, how does the z-score read?
Answer: Its z-score is -2.03.

Question: With `CN1C(=O)[C@]2(CCS(=O)(=O)c3ccccc3)N=C(c3ccc(OCCCO)cc3)O[C@@H]2c2ccccc21` as the compound, how does the z-score read?
Answer: Its z-score is -1.77.

Question: For `COc1cccc(C[C@H]2C[C@@H](CO[Si](C(C)C)(C(C)C)C(C)C)N3C(=O)[C@@]4(C(C)=O)O[C@@]23[C@@H]2C(=O)N(C)C(=O)[C@@H]24)c1`, which z-score is on record?
Answer: The z-score was -1.38.

Question: Which z-score does the source give for `CC(=O)n1cc(C(O)C2C=CC3C(=O)N(c4ccccc4)C(=O)C3N2Nc2ccccc2F)c2ccccc21` (stereo unspecified) here?
Answer: Its z-score is -0.056.

Question: For `CC=CC(O)C1C=CC2C(=O)N(C)C(=O)C2N1NC(=O)OC(C)(C)C` (stereo unspecified), which z-score is on record?
Answer: Its z-score is -0.303.

Assay: basal HepG2 mitochondrial membrane potential changes, profiling panel, cell-based, JC-1 fluorescence, 24 h, 100 nL compound (AID 1167)
Conditions: higher = more signal

Question: Which z-score does the source give for `CCCCC(=C=CC[C@@H](O)c1cccc(OCCO)c1)CCO` here?
Answer: Its z-score is 0.416.

Question: For `C=CCOC(=O)[C@@H]1[C@H]2C(=O)O[C@H](c3ccccc3)[C@H](c3ccccc3)N2[C@H](c2ccc(OCCOC(=O)[C@H]3C[C@H]4C(=O)NCC(=O)N4[C@H]3c3ccc(O)cc3)cc2)[C@@]12C(=O)Nc1ccc(I)cc12`, which z-score is on record?
Answer: Its z-score is -1.59.

Question: For `CN1C=C(C(=O)OCCS(C)(=O)=O)C(C(=O)OCCS(C)(=O)=O)=CC(CCCO)=CC1c1ccc(CN2CCCC2)cc1` (stereo unspecified), which z-score is on record?
Answer: The z-score was 1.82.

Question: Which z-score does the source give for `COCCOC(=O)N1C(=O)[C@@]2(c3cc(C#CC4(O)CCCCCC4)ccc31)[C@H](C(=O)N1CCc3cc(OC)c(OC)cc3C1)[C@H]1C(=O)O[C@H](c3ccccc3)[C@H](c3ccccc3)N1[C@@H]2c1ccc(O)cc1` here?
Answer: Its z-score is -0.145.

Question: For `O=C1O[C@@H](c2ccccc2)[C@@H](c2ccccc2)N2[C@@H](c3ccc(OCCO)cc3)[C@]3(C(=O)Nc4ccc(C#CCCO)cc43)[C@@H](C(=O)Nc3nc4ccccc4s3)[C@H]12`, which z-score is on record?
Answer: Its z-score is -3.09.

Question: For `COCCCNC(=O)[C@@H]1c2ccccc2C(=O)N(C2CCCCC2)[C@H]1c1ccc(CO)cc1`, which z-score is on record?
Answer: Its z-score is 2.49.

Question: With `C=CC[C@]1(C(=O)NCc2ccccc2)COC(c2ccc(OCCCO)cc2)=N1` as the compound, how does the z-score read?
Answer: Its z-score is -3.22.

Question: With `CN(C)CCCNC(=O)[C@@]1(Cc2ccccc2I)c2ccccc2C(=O)N(Cc2ccccc2)[C@H]1c1ccc(CO)cc1` as the compound, how does the z-score read?
Answer: Its z-score is 0.601.

Question: Which z-score does the source give for `COc1cccc(OC)c1C(=O)O[C@H]1[C@@H]2OC(=O)[C@H](Cc3cccc(Br)c3)C/C=C/C[C@@H](Cc3cccc(Br)c3)C(=O)O[C@H]2[C@@H](OC)O[C@@H]1CO` here?
Answer: Its z-score is -3.42.

Question: With `[N-]=[N+]=NCc1ccccc1C[C@]1(C(=O)NCc2ccccc2)N=C(c2ccc(OCCCO)cc2)O[C@H]1c1ccccc1CN=[N+]=[N-]` as the compound, how does the z-score read?
Answer: Its z-score is 0.247.

Question: Which z-score does the source give for `COCCOC(=O)N1C(=O)[C@@]2(c3cc(C#Cc4ccc(OC)cc4)ccc31)[C@H](c1ccc(OCCO)cc1)N1[C@H](c3ccccc3)[C@H](c3ccccc3)OC(=O)[C@H]1[C@@H]2C(=O)N1CCCCCCC1` here?
Answer: Its z-score is -0.16.

Question: With `Cc1ccc(S[C@]2(C(=O)NC3CC3)CC(=O)N(Cc3cc(C(F)(F)F)cc(C(F)(F)F)c3)[C@@H]2c2ccc(CO)cc2I)cc1` as the compound, how does the z-score read?
Answer: The z-score was -0.9.

Question: With `CC1(C)OC[C@@]23C=C(Br)[C@@H](C[C@H]12)[C@@]1(CO1)C3=O` as the compound, how does the z-score read?
Answer: Its z-score is -0.973.

Question: With `CCOC(=O)C1=CC[C@@H](c2ccccc2)N(S(=O)(=O)c2ccc(C)cc2)[C@H]1C#N` as the compound, how does the z-score read?
Answer: The z-score was -0.858.

Question: With `COc1ccccc1CN1C(=O)c2ccccc2[C@](Cc2ccccc2I)(C(=O)NCCCN(C)C)[C@@H]1c1ccc(CO)cc1` as the compound, how does the z-score read?
Answer: The z-score was -3.01.

Question: With `CCCC=C(CCC)[C@@H](NC(=O)c1ccco1)c1ccc(C(=O)OC)cc1` as the compound, how does the z-score read?
Answer: Its z-score is -4.88.

Question: With `CC(C)(C)OC(=O)CC[C@]1(C(N)=O)N=C(c2ccc(OCCCO)cc2)O[C@H]1c1ccccc1CN=[N+]=[N-]` as the compound, how does the z-score read?
Answer: Its z-score is -1.01.

Question: With `COc1ccc(NN2C(C(O)c3cc(C(F)(F)F)cc(C(F)(F)F)c3)C=CC3C(=O)N(C4CCCCC4)C(=O)C32)cc1` (stereo unspecified) as the compound, how does the z-score read?
Answer: The z-score was -1.68.

Question: For `COc1ccc(CCNC(=O)[C@@]2(C)c3ccccc3C(=O)N(Cc3cc(C(F)(F)F)cc(C(F)(F)F)c3)[C@H]2c2ccc(CO)cc2)cc1`, which z-score is on record?
Answer: Its z-score is 1.11.

Question: With `CC(C)C(=C=CC[C@@H](O)c1ccc(OCCO)cc1)CCO` as the compound, how does the z-score read?
Answer: The z-score was 0.871.

Question: Which z-score does the source give for `C=CCC(OC(C)=O)[C@@H]1[C@@H](N(Cc2cc3ccccc3o2)C(=O)c2ccc(-c3ccccc3)cc2)c2cc(OCCCO)ccc2N1C(=O)c1ccc2ccccc2n1` (stereo partly specified) here?
Answer: The z-score was 2.66.

Question: With `CC(C)c1ccc(NN2C(C(O)C(C)C)C=CC3C(=O)N(c4ccccc4)C(=O)C32)cc1` (stereo unspecified) as the compound, how does the z-score read?
Answer: The z-score was -0.419.

Question: Which z-score does the source give for `CCCC[C@H]1OB(O)C[C@H]2C1=C(COC)C[C@H]1C(=O)C=CC(=O)[C@H]12` here?
Answer: The z-score was -2.01.

Question: With `COc1ccc([Si](C)(C)[C@H]2[C@H](CCn3cc([C@H](O)c4ccccc4)nn3)O[C@@]3(C(=O)N(c4ccccc4)c4ccccc43)[C@@H]2C)cc1` as the compound, how does the z-score read?
Answer: The z-score was 1.63.

Question: Which z-score does the source give for `N#Cc1ccc(C(O)C2C=CC3C(=O)NC(=O)C3N2Nc2ccccn2)cc1` (stereo unspecified) here?
Answer: The z-score was -0.183.

Question: Which z-score does the source give for `O=C1C2C=CC(C(O)c3cccs3)N(Nc3ccccc3)C2C(=O)N1c1ccccc1` (stereo unspecified) here?
Answer: The z-score was -1.72.

Question: For `CC(C)=CCN(C(=O)C#Cc1ccccc1)[C@H](CO)c1ccccc1`, which z-score is on record?
Answer: Its z-score is -3.07.

Question: For `CCCC[C@@H]1C[C@H]1[C@@H](NC(=O)Cc1ccccc1)c1ccc(Cl)cc1`, which z-score is on record?
Answer: The z-score was -4.92.

Question: With `O=C1C2C=CC(C(O)c3ccc([N+](=O)[O-])cc3)N(Nc3ccccc3)C2C(=O)N1c1ccccc1` (stereo unspecified) as the compound, how does the z-score read?
Answer: Its z-score is -2.59.

Question: Which z-score does the source give for `O=C1C2C=CC(C(O)C(c3ccccc3)c3ccccc3)N(Nc3ccccc3)C2C(=O)N1c1ccccc1` (stereo unspecified) here?
Answer: The z-score was -0.335.

Question: Which z-score does the source give for `CC(C)CNC(=O)[C@@]1(C)c2ccccc2C(=O)N(Cc2cc(F)cc(C(F)(F)F)c2)[C@H]1c1ccc(CO)cc1` here?
Answer: Its z-score is 0.455.

Question: For `Cc1c(NC(=O)/C(C#N)=C/c2ccc(Cl)cc2)c(=O)n(-c2ccccc2)n1C`, which z-score is on record?
Answer: The z-score was 0.497.

Question: Which z-score does the source give for `CN1C(=O)[C@]2(CCS(=O)(=O)c3ccccc3)N=C(c3ccc(OCCCO)cc3)O[C@@H]2c2ccccc21` here?
Answer: The z-score was -0.447.

Question: For `COc1cccc(C[C@H]2C[C@@H](CO[Si](C(C)C)(C(C)C)C(C)C)N3C(=O)[C@@]4(C(C)=O)O[C@@]23[C@@H]2C(=O)N(C)C(=O)[C@@H]24)c1`, which z-score is on record?
Answer: Its z-score is -1.64.

Question: With `CC(=O)n1cc(C(O)C2C=CC3C(=O)N(c4ccccc4)C(=O)C3N2Nc2ccccc2F)c2ccccc21` (stereo unspecified) as the compound, how does the z-score read?
Answer: The z-score was -0.69.

Question: For `CC=CC(O)C1C=CC2C(=O)N(C)C(=O)C2N1NC(=O)OC(C)(C)C` (stereo unspecified), which z-score is on record?
Answer: The z-score was -1.55.
